Data from PubChem BioAssay (NCI).
The panel holds about 79,000 compounds, 15% with a hit somewhere; the sample as a whole holds those more often. Activity calls are given as the source filed them. Rule as the data show it: active = growth inhibition above about 70%; inactive = the rest.

Columns and labels:
[1] = NCI Yeast Anticancer Drug Screen. Data for the rad52 strain (AID 147);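 also: 0% = growth of vehicle-treated control cultures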; details: S. cerevisiae rad52 mutant growth inhibition, stronger effect = higher value
Outline: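 Vehicle-treated cultures served as the reference for growth inhibition of compound-exposed yeast bearing a DNA repair mutation.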

[2] = NCI Yeast Anticancer Drug Screen. Data for the wt1 strain (AID 149);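 also: 0% = growth of vehicle-treated wt1 cultures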; details: S. cerevisiae wt1 strain (SPY 50644) growth inhibition, stronger effect = higher value
Outline: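 Growth inhibition read against vehicle controls after compound exposure of the wt1 yeast strain.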

[3] = NCI Yeast Anticancer Drug Screen. Data for the rad50EPP+ strain (AID 151);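 also: 0% = growth of vehicle-treated control cultures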; details: S. cerevisiae rad50 mutant strain, stronger effect = higher value
Outline: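 In this screen, rad50EPP+ yeast were exposed to compounds. Growth inhibition was scored against vehicle-treated controls.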

[4] = NCI Yeast Anticancer Drug Screen. Data for the mgt1 strain (AID 153); details: S. cerevisiae mgt1 mutant growth inhibition, stronger effect = higher value
Outline: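 mgt1 strain exposed; growth vs vehicle control recorded as inhibition.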

[5] = NCI Yeast Anticancer Drug Screen. Data for the rad50 strain (AID 155);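 also: 0% = growth of vehicle-only cultures of the same strain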; details: S. cerevisiae rad50 strain growth inhibition, stronger effect = higher value
Outline: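 Readout: growth inhibition relative to vehicle-treated cultures. Compound exposure was carried out in a genetically defined yeast strain deficient in DNA damage repair.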

[6] = NCI Yeast Anticancer Drug Screen. Data for the mec2-1 strain (AID 157); details: S. cerevisiae mec2-1 strain, stronger effect = higher value
Outline: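 Vehicle-treated cultures served as reference for growth inhibition of compound-exposed mec2-1 yeast.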

[7] = NCI Yeast Anticancer Drug Screen. Data for the rad14 strain (AID 159);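 also: 0% = growth of vehicle-treated control cultures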; details: S. cerevisiae rad14 strain growth inhibition, stronger effect = higher value
Outline: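 Growth inhibition vs vehicle controls; genetically altered yeast strain (DNA damage repair defect) treated with test compounds.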

[8] = NCI Yeast Anticancer Drug Screen. Data for the sgs1 mgt1 strain (AID 161);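 also: 0% = growth of cultures given vehicle only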; details: S. cerevisiae sgs1 mgt1 strain, stronger effect = higher value
Outline: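 Read-out: growth inhibition vs vehicle controls. Cells: mutant yeast strain deficient in DNA damage repair.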

[9] = NCI Yeast Anticancer Drug Screen. Data for the CLN2oe strain (AID 163);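 also: 0% = growth of vehicle-only control cultures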; details: S. cerevisiae CLN2oe strain, stronger effect = higher value
Outline: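 Inhibition relative to vehicle-treated yeast is reported. Cells: strain with genetic alteration in cell-cycle control, grown with compound.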

[10] = NCI Yeast Anticancer Drug Screen. Data for the cln2 rad14 strain (AID 165);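 also: 0% = growth equal to vehicle treated cultures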; details: S. cerevisiae cln2 rad14 strain, stronger effect = higher value
Outline: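 Each compound was tested on cln2 rad14 yeast. Inhibition of growth was calculated against vehicle-exposed controls.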

[11] = NCI Yeast Anticancer Drug Screen. Data for the bub3 strain (AID 167); details: S. cerevisiae bub3 mutant strain, stronger effect = higher value
Outline: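 Readout: yeast growth inhibition, expressed relative to vehicle-only wells. The test organism is a mutant strain from a panel with lesions in DNA repair or checkpoint genes.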

[12] = NCI Yeast Anticancer Drug Screen. Data for the wt2 strain (AID 169);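 also: 0% = growth of vehicle-treated yeast cultures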; details: S. cerevisiae wt2 strain growth inhibition, stronger effect = higher value
Outline: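 Inhibition of yeast growth was determined after compound treatment, normalised to controls receiving only vehicle.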

[13] = NCI Yeast Anticancer Drug Screen. Data for the mlh1 strain (AID 171);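 also: 0% = growth of vehicle-treated control cultures of the same strain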; details: S. cerevisiae mlh1 strain growth inhibition, stronger effect = higher value
Outline: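 Vehicle-normalised growth inhibition of a repair- or checkpoint-altered yeast strain following compound treatment.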

[14] = NCI Yeast Anticancer Drug Screen. Data for the sgs1 strain (AID 173);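 also: 0% = growth of vehicle-only control cultures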; details: S. cerevisiae sgs1 mutant, stronger effect = higher value
Outline: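 Screen format: yeast with repair or checkpoint alterations, compound exposure, growth read relative to vehicle.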

[15] = NCI Yeast Anticancer Drug Screen. Data for the mlh1 rad18 strain (AID 175); details: S. cerevisiae mlh1 rad18 strain growth inhibition, stronger effect = higher value
Outline: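 Vehicle-treated cultures served as the reference for growth inhibition in a yeast strain carrying DNA damage repair alterations exposed to each compound.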

[16] = NCI Yeast Anticancer Drug Screen. Data for the rad18 strain (AID 177); details: S. cerevisiae rad18 mutant growth inhibition, stronger effect = higher value
Outline: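 Test articles were incubated with altered yeast defective in DNA damage repair. Results are given as inhibition of growth versus vehicle.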

[17] = at 5.0 µM (retest, dose inferred, filed as 0.5)
[18] = at 50.0 µM (retest, dose inferred, filed as 5.0)

Measured: growth inhibition

C/C(=N\NC(=S)N1CCCCC1)c1cccc(C)n1
active: [1]; at 3.7 µM 91% | [1]; at 11.0 µM 97% | [1]; at 33.0 µM 99% | [1]; at 100.0 µM 99% | [2]; at 3.7 µM 95% | [2]; at 11.0 µM 98% | [2]; at 33.0 µM 99% | [2]; at 100.0 µM 99% | [3]; at 11.0 µM 95% | [3]; at 33.0 µM 99% | [3]; at 100.0 µM 99% | [4]; at 3.7 µM 94% | [4]; at 11.0 µM 99% | [4]; at 33.0 µM 99% | [4]; at 100.0 µM 98% | [5]; at 3.7 µM 94% | [5]; [17] 89% | [5]; at 11.0 µM 98% | [5]; at 33.0 µM 98% | [5]; [18] 100% | [5]; at 50.0 µM 89.7% | [5]; at 100.0 µM 98% | [6]; at 3.7 µM 92% | [6]; [17] 86% | [6]; at 11.0 µM 96% | [6]; at 33.0 µM 99% | [6]; [18] 100% | [6]; at 50.0 µM 92.2% | [6]; at 100.0 µM 99% | [7]; at 3.7 µM 97% | [7]; at 11.0 µM 99% | [7]; at 33.0 µM 100% | [7]; at 100.0 µM 99% | [8]; [17] 81% | [8]; [18] 99% | [8]; at 50.0 µM 85.8% | [9]; at 3.7 µM 94% | [9]; at 11.0 µM 99% | [9]; at 33.0 µM 100% | [9]; at 100.0 µM 99% | [10]; [17] 93% | [10]; [18] 99% | [10]; at 50.0 µM 90.7% | [11]; at 3.7 µM 87% | [11]; [17] 93% | [11]; at 11.0 µM 99% | [11]; at 33.0 µM 99% | [11]; [18] 99% | [11]; at 50.0 µM 89.2% | [11]; at 100.0 µM 99% | [12]; at 3.7 µM 94% | [12]; at 11.0 µM 97% | [12]; at 33.0 µM 98% | [12]; at 100.0 µM 99% | [13]; at 3.7 µM 92% | [13]; at 11.0 µM 96% | [13]; at 33.0 µM 96% | [13]; at 100.0 µM 96% | [14]; at 3.7 µM 91% | [14]; at 11.0 µM 98% | [14]; at 33.0 µM 98% | [14]; at 100.0 µM 98% | [15]; [17] 81% | [15]; [18] 99% | [15]; at 50.0 µM 86.2% | [16]; at 3.7 µM 90% | [16]; at 11.0 µM 98% | [16]; at 33.0 µM 98% | [16]; at 100.0 µM 97%
inactive: [1]; at 1.2 µM -4% | [2]; at 1.2 µM 41% | [3]; at 1.2 µM -8% | [3]; at 3.7 µM 38% | [4]; at 1.2 µM 49% | [5]; at 1.2 µM 23% | [6]; at 1.2 µM 39% | [7]; at 1.2 µM 45% | [9]; at 1.2 µM 50% | [11]; at 1.2 µM 21% | [12]; at 1.2 µM -10% | [13]; at 1.2 µM 1% | [14]; at 1.2 µM 9% | [16]; at 1.2 µM 7%

O=C1CSC(/C=C/c2ccccc2)N1c1ccc(-c2ccc(-n3c(-c4ccccc4)nc4ccccc4c3=O)cc2)cc1 (stereo unspecified)
active: [4]; at 100.0 µM 81% | [5]; [18] 78% | [5]; at 50.0 µM 75.5% | [7]; at 100.0 µM 79% | [8]; at 50.0 µM 87.2% | [11]; at 50.0 µM 75% | [11]; at 100.0 µM 79% | [13]; at 100.0 µM 77% | [15]; [18] 91% | [15]; at 50.0 µM 84.3%
inactive: [1]; at 1.2 µM -2% | [1]; at 3.7 µM 1% | [1]; at 11.0 µM 4% | [1]; at 33.0 µM 15% | [1]; at 100.0 µM 61% | [2]; at 1.2 µM -2% | [2]; at 3.7 µM -2% | [2]; at 11.0 µM -3% | [2]; at 33.0 µM -6% | [2]; at 100.0 µM 14% | [3]; at 1.2 µM 2% | [3]; at 3.7 µM 10% | [3]; at 11.0 µM 19% | [3]; at 33.0 µM 28% | [3]; at 100.0 µM 29% | [4]; at 1.2 µM -2% | [4]; at 3.7 µM -2% | [4]; at 11.0 µM -4% | [4]; at 33.0 µM 19% | [5]; at 1.2 µM -1% | [5]; at 3.7 µM 3% | [5]; [17] -9% | [5]; at 11.0 µM 5% | [5]; at 33.0 µM 22% | [5]; at 100.0 µM 58% | [6]; at 1.2 µM -1% | [6]; at 3.7 µM 0% | [6]; [17] 0% | [6]; at 11.0 µM 1% | [6]; at 33.0 µM 7% | [6]; [18] 45% | [6]; at 50.0 µM 42.5% | [6]; at 100.0 µM 67% | [7]; at 1.2 µM 1% | [7]; at 3.7 µM 2% | [7]; at 11.0 µM 9% | [7]; at 33.0 µM 31% | [8]; [17] -1% | [8]; [18] 5% | [9]; at 1.2 µM 2% | [9]; at 3.7 µM -1% | [9]; at 11.0 µM -6% | [9]; at 33.0 µM -9% | [9]; at 100.0 µM 22% | [10]; [17] 9% | [10]; [18] 42% | [10]; at 50.0 µM 32.5% | [11]; at 1.2 µM 4% | [11]; at 3.7 µM 12% | [11]; [17] -6% | [11]; at 11.0 µM 22% | [11]; at 33.0 µM 35% | [11]; [18] 65% | [12]; at 1.2 µM -3% | [12]; at 3.7 µM -3% | [12]; at 11.0 µM -4% | [12]; at 33.0 µM 5% | [12]; at 100.0 µM 62% | [13]; at 1.2 µM -2% | [13]; at 3.7 µM -1% | [13]; at 11.0 µM -2% | [13]; at 33.0 µM 18% | [14]; at 1.2 µM -2% | [14]; at 3.7 µM -2% | [14]; at 11.0 µM 0% | [14]; at 33.0 µM 17% | [14]; at 100.0 µM 61% | [15]; [17] -6% | [16]; at 1.2 µM -3% | [16]; at 3.7 µM 1% | [16]; at 11.0 µM 5% | [16]; at 33.0 µM 13% | [16]; at 100.0 µM 46%
